The nature of assay [1]: P-glycoprotein substrates identified in KB-8-5-11 adenocarcinoma cell line, qHTS therapeutic library screen (AID 1346987). Note: nearly all actives have a fitted effect of over 65% in size. Note: potency is the fitted concentration of half-maximal effect. The essentials:
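Steps: plate 500 KB-8-5-11 cells/well in DMEM + 10% FCS (colchicine removed); pin compounds in dose-response; incubate 72 h, 37 degree C, 5% CO2; add CellTiter-Glo, 5 min; read luminescence.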
(In general: qHTS replaces the single test concentration by a dilution series.)

Assay [2] concerns Zika virus NS2B-NS3 protease (unlinked complex). As to the kind of experiment: Primary screen GU Rhodamine qHTS for Zika virus inhibitors: Unlinked NS2B-NS3 protease assay (AID 1347159). Note: % is set by controls: 0 for no effect and ±100 for the full control effect; nearly all actives have a fitted effect of over 60% in size. The essentials:
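Noncovalent NS2B hydrophilic domain/NS3 protease complex (25 nM final) in 10 mM Tris-HCl pH 8.0, 0.01% Tween 20, preincubated 15 min with compounds (up to 114 microM), then 1.5 microM Rhodamine110 substrate. Fluorescence change over 15 min fitted to 4-parameter Hill.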

The target of assay [3] is Calcium and integrin-binding protein 1 (Homo sapiens) (UniProt Q99828). The assay can be described thus: Primary qHTS for Identification of Calcium Integrin Binding Protein 1 (CIB1) Competitor (AID 1508620). Note: top concentration of the series differs between compounds; % is set by controls: 0 for no effect and ±100 for the full control effect. The essentials: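 Fluorescence polarization competition: GST-tagged CIB1 (1 uM final) preincubated with compound 15 min at room temperature, then FITC-labelled alphaIIb peptide (100 nM final) added. After 15 min at room temperature, polarization read at Ex 480/Em 540.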
Chain of Calcium and integrin-binding protein 1 (Homo sapiens) (Q99828 whole entry, looked up): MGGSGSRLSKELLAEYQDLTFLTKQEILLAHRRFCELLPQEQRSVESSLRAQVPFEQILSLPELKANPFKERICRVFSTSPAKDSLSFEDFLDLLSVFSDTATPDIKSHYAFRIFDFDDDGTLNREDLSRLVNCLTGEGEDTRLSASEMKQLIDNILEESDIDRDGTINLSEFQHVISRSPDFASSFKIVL

Assay [4] in a line: Primary qHTS for inhibitors of nuclear receptor binding SET domain protein 2 (NSD2) in an isogenic RCH-ACV NSD2 p.E1099K mutant (9B) (AID 1645876). Note: potency is the fitted concentration of half-maximal effect; nearly all actives have a fitted effect of over 70% in size.
Assay [5] can be described thus: Primary qHTS for inhibitors of nuclear receptor binding SET domain protein 2 (NSD2) in an RCH-ACV wild type WT cells (2C) (AID 1645877). Note: potency is the fitted concentration of half-maximal effect; nearly all actives have a fitted effect of over 70% in size.
Assay [6] has as its target Glutathione peroxidase 1 (Homo sapiens) (UniProt P07203). The assay can be described thus: Primary qHTS Assay for Inhibitors of Recombinant Selenoprotein Glutathione Peroxidase 1 (GPX1) (AID 1845191). For activity, negative = inhibition: % is set by controls: 0 for no effect and ±100 for the full control effect. Note: nearly all actives have a fitted effect of over 65% in size. The essentials:
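GR-coupled assay: compounds preincubated 30 min at room temperature with GPX1, then reaction started with CHP; final 10 nM GPX1, 1 mM GSH, 0.5 mM CHP, 0.5 mM NADPH, 100 nM GR, 0.01% BSA, pH 7.5 Tris buffer. NADPH fluorescence (340/450 nm) read at 0 and 15 min.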

In assay [7] the target is Phospholipid hydroperoxide glutathione peroxidase GPX4 (Homo sapiens) (UniProt P36969). The assay can be described thus: Primary qHTS Assay for Inhibitors of Recombinant Selenoprotein Glutathione Peroxidase 4 (GPX4) (AID 1845192). For activity change, negative = inhibition: % is set by controls: 0 for no effect and ±100 for the full control effect. Note: nearly all actives have a fitted effect of over 65% in size. Conditions: outcome: dose series up to 50 µM unless noted. The essentials: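 GR-coupled assay: recombinant GPX4 preincubated 30 min with compound at room temperature; final 200 nM GPX4, 1 mM GSH, 0.5 mM cumene hydroperoxide, 0.5 mM NADPH, 100 nM GR, 0.01% BSA, pH 7.5 Tris. NADPH fluorescence (340/450 nm) read at 0 and 15 min.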
Chain of Phospholipid hydroperoxide glutathione peroxidase GPX4 (Homo sapiens) (P36969 whole entry, looked up): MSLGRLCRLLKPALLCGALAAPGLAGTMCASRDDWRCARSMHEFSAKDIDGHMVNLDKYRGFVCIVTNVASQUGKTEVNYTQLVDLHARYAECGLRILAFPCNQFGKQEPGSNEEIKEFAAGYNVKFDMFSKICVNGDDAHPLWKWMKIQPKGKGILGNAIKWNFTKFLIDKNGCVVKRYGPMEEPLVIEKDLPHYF

For assay [8], the target named is Luciferin 4-monooxygenase (Photinus pyralis) (UniProt P08659). As to the kind of experiment: Primary firefly luciferase (FLuc) qHTS assay for identification of artifact compounds. (AID 1845220).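 For activity change, negative = inhibition: plate controls were DMSO vehicle for no effect and no enzyme for full effect.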 Note: nearly all actives have a fitted effect of over 60% in size. The essentials: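 Titrated compounds were incubated 15 min at RT, protected from light, with luciferin and ATP at 10 uM; reaction started with 10 nM FLuc, luminescence imaged at 5 min, and concentration-response fitted by Hill equation.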

Assay [9] in a line: Primary fluorescence-based thiol-reactive (MSTI) qHTS assay for identification of artifact compounds. (AID 1845221).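 Note: thiol-reactive compounds lower the probe fluorescence signal; nearly all actives have a fitted effect of over 65% in size.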 The essentials: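 Reactivity toward the thiol probe MSTI (4 uM) is scored by fluorescence at Ex/Em 525/598 nm after 1 h at room temperature. Acetyl-MSTI and MSTI define the activity scale.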
A further assay deals with C33A. The assay can be described thus: Primary qHTS to identify gynecologic anti-cancer compounds using libraries of approved drugs and bioactive compounds (AID 1345084). For activity change, negative = cytotoxicity: % is set by controls: 0 for no effect and ±100 for the full control effect. Note: nearly all actives have a fitted effect of over 55% in size. Note: potency is the fitted concentration of half-maximal effect. Particulars: Gynecologic cancer cell panel viability, ATPlite luminescence, 48 h; series mostly up to 57.5 µM. The essentials: (§1)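 Measured: luminescence after ATPlite addition (15 min, RT). Exposure: 48 h, 37 C, 5% CO2.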

For another assay, the system named is HeLa. Described as above. Conditions: Gynecologic cancer cell panel viability, ATPlite luminescence, 48 h; series mostly up to 57.5 µM. The essentials: as §1
The test system of another assay is Hek293T. The description is as above. Particulars: Gynecologic cancer cell panel viability, ATPlite luminescence, 48 h, control line for the selectivity index; series mostly up to 57.5 µM. The essentials: as §1
The subject of a further assay is Tov112D. The description is as above. Particulars: Gynecologic cancer cell panel viability, ATPlite luminescence, 48 h; series mostly up to 57.5 µM. The essentials: as §1
(In general: ATP-based viability assays read luminescence as a measure of living cells.)

Assay [10] relates to Zika virus NS2B-NS3 protease (linked construct). The assay can be described thus: Primary screen NINDS Rhodamine qHTS for Zika virus inhibitors (AID 1347160). Note: nearly all actives have a fitted effect of over 55% in size. The essentials:
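Purified NS2B-NS3 protease with the NS2B hydrophilic domain joined by a flexible linker (25 nM) in 10 mM Tris-HCl pH 8.0, 0.01% Tween 20, preincubated 15 min at RT with compound; Rhodamine110 peptide substrate 1.5 µM; fluorescence change over 15 min; 4-parameter Hill fit.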

The subject of a further assay is Es-2. The assay can be described thus: Primary qHTS to identify gynecologic anti-cancer compounds using libraries of approved drugs and bioactive compounds (AID 1345084). Note: nearly all actives have a fitted effect of over 55% in size. Note: potency is the fitted concentration of half-maximal effect. Particulars: Gynecologic cancer cell panel viability, ATPlite luminescence, 48 h; series mostly up to 57.5 µM. The essentials: as §1
For another assay, the system named is JEG-3. Described as above. Particulars: Gynecologic cancer cell panel viability, ATPlite luminescence, 48 h; series mostly up to 57.5 µM. The essentials: as §1
Assay [11] has as its system Nanoluciferase (engineered Oplophorus gracilirostris luciferase). The assay can be described thus: Primary Nanoluciferase (NLuc) qHTS assay for identification of artifact compounds. (AID 1845222).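 Note: NLuc secreted into diluted conditioned medium of S16 cells; 0% = DMSO and -100% = no enzyme.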 The essentials: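 qHTS format, against NLuc in S16 cell-conditioned medium. Nano-Glo substrate 1:100 was added after 15 min at room temperature. Luminescence was taken after a further 5 min.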

The subject of a further assay is OV90. The assay can be described thus: Primary qHTS to identify gynecologic anti-cancer compounds using libraries of approved drugs and bioactive compounds (AID 1345084). Note: nearly all actives have a fitted effect of over 55% in size. Note: potency is the fitted concentration of half-maximal effect. Conditions: Gynecologic cancer cell panel viability, ATPlite luminescence, 48 h; series mostly up to 57.5 µM. The essentials: as §1
The next assay relates to CASKI. The assay is described as above. Conditions: Gynecologic cancer cell panel viability, ATPlite luminescence, 48 h; series mostly up to 57.5 µM. The essentials: as §1
Assay [12] can be described thus: qHTS drug screen for cell cycle checkpoint inhibitors in PARPi-resistant BRCA-mutant ovarian cancer cell lines. (AID 1963452; calls by dose curve). Conditions: PEO1/OlaR viability, CellTiter-Glo luminescence, 96 h, stronger effect = lower value. The essentials:
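PEO1, PEO4 and PEO1/OlaR ovarian cancer cells, 600 per well, exposed 96 h at 37C to a dilution series. Viability read by CellTiter-Glo luminescence, normalized to DMSO and empty wells; activity summarized as Z-AUC.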

Structures are written as SMILES. Inconclusive results are not listed. Activity calls are given as the source filed them. Unless noted, calls come from the whole dose curve; as a rule, active = well fitted curve in the direction sought with a large enough effect; inconclusive = small, poorly fitted or top-dose-only effect, or another doubt; inactive = no such curve, though single readings can be large; an effect the other way counts as inactive or inconclusive.

Results on eight compounds are retold here after PubChem BioAssay (NCATS).

Chain of Glutathione peroxidase 1 (Homo sapiens) (P07203 whole entry, looked up): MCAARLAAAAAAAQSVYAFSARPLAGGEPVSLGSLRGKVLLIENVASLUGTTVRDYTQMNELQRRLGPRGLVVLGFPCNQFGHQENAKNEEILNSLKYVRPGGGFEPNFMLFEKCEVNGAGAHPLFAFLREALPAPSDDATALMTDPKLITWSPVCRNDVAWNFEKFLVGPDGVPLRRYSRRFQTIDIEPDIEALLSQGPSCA

As for `CC(C)COc1ccc(CNC(=O)N(Cc2ccc(F)cc2)C2CCN(C)CC2)cc1`, the Potency in assay [1] is 16.4 µM (active); in assay [4], 20.5 µM (active); in assay [5], 18.3 µM (active). Besides, the Potency result (in assay [2]; in [6]; in [7]; in [8]; in assay [9]; with C33A) was “inactive” in each case. The Potency entry in the assay with HeLa, in the assay with Hek293T and with Tov112D was “inactive” throughout. For the same compound, in [3], the outcome was inactive.
For the compound `CCN1CCC[C@@H]1CNC(=O)c1ccc2c(c1)NC(=O)/C(=C/c1ccccc1F)S2`, the Potency entry in assay [2], in assay [10], in assay [6], in assay [7], in [8] and in assay [9] was “inactive” throughout. Further, the Potency entry in the assay with C33A, in the assay with Es-2, in the assay with HeLa, in the assay on Hek293T, with JEG-3 and with Tov112D was “inactive” throughout. The result in assay [3] was inactive. Besides, the Potency in assay [4] is 4.59 µM (active); in assay [5] it was 5.15 µM (active).
Take `CC1(C)CC[C@]2(C(=O)OC3OC(CO)C(O)C(O)C3O)CC[C@]3(C)C(=CCC4[C@@]5(C)CC[C@H](OC6OC(C(=O)O)C(O)C(O)C6O)C(CO)(CO)C5CC[C@]43C)[C@@H]2C1` (stereo partly drawn): the outcome in [1] was “inactive [at 9.29 µM]”. Further, the Potency entry in assay [2], in [10], in [6] and in assay [7] was “inactive” throughout. In [3], the result was inactive. The Potency in assay [4] was 0.869 µM (active); in assay [5], 0.435 µM (active). Further, the activity change, negative = inhibition in assay [8] was 0.233% [at 11.6 µM] (inactive). For the same compound, the activity change, negative = thiol reactive in [9] was 84.5% [at 11.5 µM] (inactive). Further, the activity, negative = inhibition in [11] was -2.38% [at 11.6 µM] (inactive). For the same compound, the activity change, negative = cytotoxicity with HeLa is -15.8% [at 11.6 µM] (inactive); in the assay on Hek293T it was -26.5% [at 11.6 µM] (inactive); in the assay with OV90 it was -19.7% [at 11.6 µM] (inactive); in the assay with Tov112D, -7.53% [at 11.6 µM] (inactive).
In the case of `COc1cc2nc(N3CCN(C)CC3)nc(NC3CCN(Cc4ccccc4)CC3)c2cc1OC`, the Potency was 16.4 µM (active) in assay [1], 6.49 µM (active) in [4], 5.78 µM (active) in assay [5] and 22.4 µM (active) in the assay on OV90. For the same compound, the Potency result in assay [2], in assay [10], in [6], in [8], in assay [9] and in [11] was “inactive” throughout. The Potency entry with C33A, with HeLa and in the assay on Hek293T was “inactive” in each case. Also, the result in assay [3] was inactive.
For `CCOP(=O)(Cc1ccc(C(=O)Nc2ccc(Br)cc2C#N)cc1)OCC`, the Potency result in assay [10], in assay [6], in assay [7], in assay [8], in assay [9] and in assay [11] was “inactive” in each case. Besides, the Potency entry in the assay on CASKI, in the assay on Es-2, in the assay with HeLa, in the assay on Hek293T, in the assay on JEG-3 and in the assay with OV90 was “inactive” in each case. The Potency entry in the assay with Tov112D is “inactive”. Also, the result in assay [3] was inactive.
`Fc1ccc(C2CCNC[C@H]2COc2ccc3c(c2)OCO3)cc1` (stereo partly drawn): the Potency entry in assay [2], in [10], in [7], in assay [8], in assay [9] and in assay [11] was “inactive” in each case. The Potency result with HeLa, in the assay on Hek293T, with JEG-3 and with Tov112D was “inactive” each time. Moreover, the outcome in assay [3] was inactive. Besides, the results for the Potency (in assay [4]; in [5]; in the assay with Es-2) were 18.3 µM (active), 11.5 µM (active) and 22.4 µM (active), respectively.
Regarding `COC1CC(=O)C23C(=O)NC(CC(C)C)C2C(C)C(C)=CC3/C=C(\C)CCC(O)C1O` (stereo not drawn), the Potency entry in [2], in [10], in assay [6], in assay [7], in assay [8] and in [9] was “inactive” throughout. Also, the Potency result in the assay with CASKI, in the assay with Es-2, in the assay with HeLa, with Hek293T, in the assay with JEG-3 and with OV90 was “inactive” in each case. For the same compound, the Potency entry with Tov112D is “inactive”. For the same compound, the result in assay [3] was inactive. Moreover, the figures for the Potency in assay [4] and in assay [5] were 3.99 µM (active) and 2.24 µM (active), respectively.
For `c1ccc(Cn2c(-c3ccc(OCC(C4CCNCC4)n4c(-c5ccccc5)nc5ccccc54)cc3)nc3ccccc32)cc1` (stereo not drawn), the Potency result (in [10]; in [6]; in assay [7]; in [8]; in the assay on CASKI; in the assay on Es-2) was “inactive” throughout. Besides, the Potency entry in the assay on HeLa, with Hek293T, in the assay with JEG-3, in the assay on OV90 and in the assay on Tov112D was “inactive” each time. Besides, the outcome in [3] was inactive. In addition, the Potency in assay [4] is 6.61 µM (active); in assay [5], 5.9 µM (active). In addition, the values for the Z-AUC in assay [12], in assay [12] (measured here: PEO1 parental Z-AUC) and in assay [12] (measured here: PEO4 Z-AUC) were 0.308 (inactive), -0.228 and -0.72, respectively.
